Inconclusive results are not listed. The list shows a part of the results. Active and inactive are the calls of the source. Calls follow the shape of the dose curve; as a rule, active = well fitted curve in the direction sought with a large enough effect; inconclusive = small, poorly fitted or top-dose-only effect, or another doubt; inactive = no such curve, though single readings can be large; an effect the other way counts as inactive or inconclusive.
Molecular target: Vitamin D3 receptor (Homo sapiens) (UniProt P11473)
Assay: qHTS for Inhibitors of the vitamin D receptor (VDR): Hit Validation in Primary Screen (AID 602199)
Conditions: VDR-coactivator inhibition assay, qHTS confirmation
Method in brief: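 Fluorescence polarization (Ex 620/Em 688 nm) of Alexa 647-SRC2-3 peptide with 800 nM VDR and 5 uM LG19078. Compounds at several concentrations, 2 h at room temperature.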
Potency is read from the fitted curve at half-maximal effect.

Chain of Vitamin D3 receptor (Homo sapiens) (P11473 whole entry, looked up): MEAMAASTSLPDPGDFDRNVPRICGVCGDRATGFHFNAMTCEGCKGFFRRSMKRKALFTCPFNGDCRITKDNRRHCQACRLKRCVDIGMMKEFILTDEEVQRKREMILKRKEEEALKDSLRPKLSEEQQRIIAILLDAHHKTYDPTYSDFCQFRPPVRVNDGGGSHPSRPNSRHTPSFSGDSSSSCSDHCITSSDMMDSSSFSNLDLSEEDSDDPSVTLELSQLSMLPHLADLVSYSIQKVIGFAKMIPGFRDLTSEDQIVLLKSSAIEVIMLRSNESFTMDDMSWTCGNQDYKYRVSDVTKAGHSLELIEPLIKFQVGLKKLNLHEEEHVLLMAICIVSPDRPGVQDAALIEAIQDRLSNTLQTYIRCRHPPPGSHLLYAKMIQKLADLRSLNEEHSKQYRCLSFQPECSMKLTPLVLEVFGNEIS

SMILES	Potency
O=C(Nc1ccccc1)c1nnsc1S(=O)(=O)c1ccc(Cl)cc1	16.8 µM (active)
CN(C)N=Nc1ccc2nc[nH]c2c1	10.6 µM (active)
Cc1cc(C)nc(S/C=C/C(=O)c2ccccc2)n1	3.55 µM (active)
CC(=O)N(C1=C(Cl)C(=O)c2ccccc2C1=O)c1ccc(C(=O)O)cc1	7.94 µM (active)
CC(=O)N1CC[n+]2c(-c3ccc([N+](=O)[O-])cc3)csc21	10 µM (active)
O=C(/C=C/c1ccc(Cl)c([N+](=O)[O-])c1)c1cccnc1	2.51 µM (active)
O=c1[nH]c2ccccc2n2c(-c3ccccc3)nnc12	9.47 µM (active)
CCOC(=O)c1sc(=S)n2c1[nH]c(=O)c1ccc(C(=O)OC)cc12	7.94 µM (active)
COC(=O)/C=C\C(=O)Nc1cccc([N+](=O)[O-])c1	5.32 µM (active)
COc1ccc(OCc2nnc3n2N=C(c2ccccc2)C(CC(=O)O)S3)cc1 (configuration not stated)	1.58 µM (active)

System: not listed separately
Assay: qHTS for Inhibitors of the vitamin D receptor (VDR): Hit Validation using a Texas Red Assay (AID 602201); as to activity, negative = inhibition: % is scaled to controls: 0 for no effect and ±100 for the full control effect
Conditions: VDR coregulator binding, Texas Red fluorescence polarization, agonist-bound VDR ligand-binding domain; series mostly up to 57.1 µM; activity, negative = inhibition: at the top concentration
Method in brief: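 Fluorescence polarization with 1.5 uM VDR-LBD, LG19078 and 7 nM Texas Red (final). After 2 hours at ambient temperature, read at Ex 595 nm/Em 615 nm.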

SMILES	activity, negative = inhibition	Potency
Oc1ccc(C(=S)N2CCN(c3cccc(Cl)c3)CC2)cc1	-11% (inactive)	–
CCOc1ccc(C(=O)CC(C(=O)O)N2CCCCC2)cc1 (configuration not stated)	-4.98% (inactive)	–
O=c1[nH]c(/C=C/c2ccc(Cl)cc2Cl)c([N+](=O)[O-])c(=O)[nH]1	28.6% (inactive)	–
CC1=CC(=O)C(C(C)C)=CC1=NC(=O)c1ccc(C)cc1	-11.6% (inactive)	–
CN(C)N=Nc1ccc2nc[nH]c2c1	0.94% (inactive)	–
NC(=O)c1ccc(N=C2C(=O)Nc3ccc([N+](=O)[O-])cc32)cc1	–	1.41 µM (active)
O=C1C(=O)c2c(C(=O)c3ccccc3)coc2-c2ccccc21	-19.7% (inactive)	–
Cc1cc(C)nc(S/C=C/C(=O)c2ccccc2)n1	–	14.1 µM (active)
CC(=O)N(C1=C(Cl)C(=O)c2ccccc2C1=O)c1ccc(C(=O)O)cc1	–	3.55 µM (active)
O=C(Cc1ccccc1Cl)NC1(O)C(=O)c2ccccc2C1=O	-4.23% (inactive)	–
CC(=O)N(C(C)=O)N1C(=O)C2C3c4ccccc4C(c4ccccc43)C2C1=O (configuration not stated)	-17.7% (inactive)	–
Cc1nc2ccc(N=NN(C)C)cc2[nH]1	-12.3% (inactive)	–
Cc1ccc(C=Nc2ccc(N(C)C)cc2)o1	–	20 µM (active)
CN1CCN(C(=S)C(=O)Nc2ccc(Br)cc2)CC1	–	17.8 µM (active)
O=C1Nc2ccc(Br)cc2C1=Nc1cccnc1	-14.4% (inactive)	–
CC(=O)Nc1cccc(C(=O)/C=C/c2ccc(Br)cc2)c1	–	5.62 µM (active)
CCOC(=O)N1C(=O)[C@@](CC)(c2ccccc2)N1C(=O)OCC	-14.9% (inactive)	–
Cc1ccc(S(=O)(=O)CCC(=O)c2cccc([N+](=O)[O-])c2)cc1	–	3.55 µM (active)
O=S1OC(c2ccccc2)c2cc(Cl)ccc21 (configuration not stated)	–	7.08 µM (active)

SMILES	activity, negative = inhibition	Potency
CC(=O)N1CC[n+]2c(-c3ccc([N+](=O)[O-])cc3)csc21	–	7.08 µM (active)
O=C1ON=C(c2ccccc2)/C1=C/c1ccc(O)cc1	-14.3% (inactive)	–
CCN(CC)S(=O)(=O)c1ccc(O)c(NS(=O)(=O)c2ccccc2F)c1	-16.8% (inactive)	–
O=C(/C=C/c1ccc(Cl)c([N+](=O)[O-])c1)c1cccnc1	–	4.47 µM (active)
O=[N+]([O-])c1ccc(C2=Nn3c(Cn4nnc5ccccc54)nnc3SC2)cc1	–	25.1 µM (active)
Cc1oc2c(c1C(=O)c1ccc(Cl)cc1)C(=O)C(=O)c1ccccc1-2	–	3.98 µM (active)
CCOc1cc(/C=C2\COc3ccccc3C2=O)cc(Br)c1OCC(=O)N(C)C	-20.6% (inactive)	–
O=C(Nc1ccccc1)c1nc(S(=O)(=O)Cc2ccccc2F)ncc1Cl	–	2.82 µM (active)
S=C(NNc1ccnc2cc(Cl)ccc12)Nc1ccccc1Cl	–	14.1 µM (active)
COc1ccc(Cl)cc1NC(=O)CCS(=O)(=O)c1nc(-c2cccs2)cc(C(F)(F)F)n1	–	11.2 µM (active)
c1ccc(OCc2nn3c(Cn4nnc5ccccc54)nnc3s2)cc1	–	14.1 µM (active)
O=S(=O)(/C(=C/c1ccc(C(F)(F)F)cc1)c1nc2ccccc2[nH]1)c1ccccc1	-7.1% (inactive)	–
CCOC(=O)c1sc(=S)n2c1[nH]c(=O)c1ccc(C(=O)OC)cc12	–	10 µM (active)
COc1cccc(/C=C2\C(=O)N(c3cccc(C)c3)C(=O)c3ccccc32)c1	–	14.1 µM (active)
Oc1cc2c(cc1C(c1ccc(Cl)c(Cl)c1)N1CCCC1)OCO2 (configuration not stated)	–	8.91 µM (active)
Cc1ccc(S(=O)(=O)Oc2ccc(/C=C3\C(=N)N4N=C(S(C)(=O)=O)SC4=NC3=O)cc2)cc1	47.3% (inactive)	–
COc1ccc(OCc2nnc3n2N=C(c2ccccc2)C(CC(=O)O)S3)cc1 (configuration not stated)	–	3.16 µM (active)
CCS(=O)(=O)c1ncc(Cl)c(C(=O)N2CCN(c3cccc(Cl)c3)CC2)n1	–	2.82 µM (active)

— PubChem BioAssay (NCATS)
